# The source made the active and inactive calls. How the source made its calls: active means hit-call score of the fitted dose curve at least 0.9, where 1 is the maximum; inactive means score below 0.9.
# Read-out: Interleukin-8 (IL8), CXCL8 (gene 3576)
# Test: BSK_LPS_IL8: BioMAP Diversity Plus: LPS Assay for Interleukin-8 (IL8) Biomarker Activity (AID 2283078)
# Settings: primary human HUVEC with PBMC; actives raise or lower the signal
# Experimental: BSK_LPS is a cell-based, multiplexed-readout assay that uses umbilical vein endothelium and peripheral blood mononuclear cells, a human vascular primary cell co-culture, with measurements taken at 24 hours after chemical dosing in a 96-well plate.BSK_LPS_IL8 is an assay component measured in the BSK_LPS assay. It measures IL-8 antibody related to regulation of gene expression using ELISA technology.Data from the assay component BSK_LPS_IL8 was analyzed into 1 assay endpoint. This assay endpoint, BSK_LPS_IL8, was analyzed with bidirectional fitting relative to DMSO as the negative control and baseline of activity. Using a type of binding reporter, gain or loss-of-signal activity can be used to understand changes in the signaling as they relate to the gene CXCL8. Furthermore, this assay endpoint can be referred to as a primary readout, because this assay has produced multiple assay endpoints where this one serves a signaling function. To generalize the intended target to other relatable targets, this assay endpoint is annotated to the cytokine intended target family, where the subfamily is interleukins.
# The levels of cell surface (or secreted, indicated by the prefix "s") biomarker endpoints were measured by ELISA. Overt cytotoxicity to cells in confluent adherent cultures (all systems other than the BT system) was assessed by measuring total protein levels using sulforhodamine B (SRB) staining in parallel cultures at the time of biomarker measurements, indicated as SRB endpoints. For proliferation assays for adherent cell types, individual cell types are cultured at sub-confluence and relative cell numbers quantified by SRB staining at time points optimized for each system (48 h: 3C and CASM3C systems; 72 h: BT and HDF3CGF systems; 96 h: SAg system). SRB was performed by staining cells with 0.1% SRB after fixation with 10% TCA and reading wells at 560 nm.Viability and proliferation of PBMC (T cells) was quantified by Alamar Blue reduction for the SAg and BT systems. For PBMC viability (referred to as PBMC Cytotoxicity within the assay endpoint names), cells were plated (75,000/well in a 96-well plate) and then chemical samples added for 1 h before addition of activators, SEB and TSST-1 (20 ng/mL final concentration each). Cells were incubated for 90 h. Then, Alamar Blue (20 uL/well) (Invitrogen, Cat DAL1100) was added for 6 h, and the plates were read with a fluorescence microplate reader at 546/580 nm (excitation/emission). For PBMC proliferation, cells were plated and activated as above but incubated for only 16 h prior to addition of Alamar Blue. Plates were read after 6 h.
SMILES,outcome,AC50
O=C(O)c1cn(C2CC2)c2cc(N3CCNCC3)c(F)cc2c1=O,inactive,–
Nc1cc([N+](=O)[O-])ccc1O,inactive,–
O=C(O)c1ccc([N+](=O)[O-])cc1,inactive,–
BrC1CCC(Br)C(Br)CCC(Br)C(Br)CCC1Br (stereo not given),inactive,–
CCC(=O)OCc1ccccc1,inactive,–
CC1COc2ccccc2N1C(=O)C(Cl)Cl (stereo not given),inactive,–
COc1cc(C=O)ccc1OC(=O)C(C)C,inactive,–
C=C(C)C(=O)O[C@H]1C[C@@H]2CC[C@@]1(C)C2(C)C,–,31.2 µM (active)
OC[C@H]1O[C@H](O[C@]2(CCl)O[C@H](CCl)[C@@H](O)[C@@H]2O)[C@H](O)[C@@H](O)[C@H]1Cl,inactive,–
O=C(O)C[C@H](O)C[C@H](O)/C=C/c1c(C2CC2)nc2ccccc2c1-c1ccc(F)cc1,–,0.992 µM (active)
CCCCC(CC)COC(=O)/C=C\C(=O)OCC(CC)CCCC (stereo not given),inactive,–
CCCCCCCCCC=O,inactive,–
NCCNCCN,inactive,–
Cc1ccc(Nc2ccc(O)c3c2C(=O)c2ccccc2C3=O)cc1,inactive,–
Cc1ccc(O)c(C(C)(C)C)c1,–,29.6 µM (active)
O=[N+]([O-])c1cc(C(F)(F)F)ccc1Cl,inactive,–
CC(=O)OCCC(C)CC(C)(C)C (stereo not given),inactive,–
C[C@H]1C[C@@H]2[C@H]([C@@H](O)C[C@@]3(C)[C@H]2CC[C@]3(O)C(=O)CO)[C@@]2(C)C=CC(=O)C=C12,inactive,–
CC(=O)Nc1ccccc1O,inactive,–
Cc1cc(C2(c3cc(C)c(O)cc3C)OS(=O)(=O)c3ccccc32)c(C)cc1O,inactive,–

SMILES,outcome,AC50
CCCCC(CC)COCCC#N (stereo not given),inactive,–
CC(=O)[C@H]1CC[C@H]2[C@@H]3CC=C4C[C@@H](O)CC[C@]4(C)[C@H]3CC[C@]12C,inactive,–
COC(=O)c1ccc(C)cc1,inactive,–
O=C=NC1CCC(CC2CCC(N=C=O)CC2)CC1 (stereo not given),inactive,–
c1ccc2c(c1)c1cccc3ccc4cccc2c4c31,inactive,–
Cc1ccc2n[nH]nc2c1,inactive,–
O=C1CCCCCCCCCCCCCCO1,inactive,–
O=P(c1ccccc1)(c1ccccc1)c1ccccc1,inactive,–
CC(C)c1ccc(C(C)C)cc1,inactive,–
C#C[C@]1(O)CC[C@H]2[C@@H]3CCC4=Cc5oncc5C[C@]4(C)[C@H]3CC[C@@]21C,inactive,–
CCn1c2ccccc2c2cc(N)ccc21,inactive,–
C=CCOC(=O)CCC1CCCCC1,inactive,–
CC(=O)O[C@]1(C(C)=O)CC[C@H]2[C@@H]3C[C@H](C)C4=CC(=O)CC[C@]4(C)[C@H]3CC[C@@]21C,inactive,–
C=C[Si](OCC)(OCC)OCC,inactive,–
OC1OC[C@@H](O)[C@H](O)[C@H]1O (stereo not given in full),inactive,–
CC[Si](OC(C)=O)(OC(C)=O)OC(C)=O,inactive,–
CC1CCC(C(C)CS)CC1S (stereo not given),inactive,–
O=C(O)c1cn(-c2ccc(F)cc2)c2cc(N3CCNCC3)c(F)cc2c1=O,inactive,–
CCc1c(C)cc(N)c(CC)c1N,inactive,–
c1ccc2sc(SN(C3CCCCC3)C3CCCCC3)nc2c1,inactive,–

# — PubChem BioAssay (EPA / NIEHS)
